Results filed as inconclusive are left out. Activity calls are given as the source filed them. The call rests on the fitted dose curve; in most records, active means well fitted curve in the direction sought with a large enough effect; inconclusive means small, poorly fitted or top-dose-only effect, or another doubt; inactive means no such curve, though single readings can be large; an effect the other way counts as inactive or inconclusive.
Tests used:
CRL-7250 = normal cell line; experiment: Cytotoxic Profiling of Annotated Libraries Using Quantitative High-Throughput Screening (AID 1296008); conditions: Five cell lines viability, CellTiter-Glo ATP luminescence, 48-72 h; max response: stronger effect = lower value; further: nearly all actives have a fitted effect of over 60% in size; further: potency means the concentration at half of the fitted maximal effect; on max response: on the % scale 0 is the no-effect control and ±100 the full control effect
Procedure, shortened: (§1)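 Cytotoxicity was measured as CellTiter-Glo ATP luminescence, read after 10 min at room temperature. Compound treatment of the cells lasted 48 or 72 hr at 37 degrees Celsius in a qHTS format.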

HaCat [1] = experiment: as above; conditions: Five cell lines viability, CellTiter-Glo ATP luminescence, 48-72 h; max response: stronger effect = lower value
Procedure, shortened: as §1

KB-3-1 = experiment: as above; conditions: Five cell lines viability, CellTiter-Glo ATP luminescence, 48-72 h; max response: stronger effect = lower value
Procedure, shortened: as §1

NIH3T3 = experiment: as above; conditions: Five cell lines viability, CellTiter-Glo ATP luminescence, 48-72 h; max response: stronger effect = lower value
Procedure, shortened: as §1

CAOV3 = experiment: Primary qHTS to identify gynecologic anti-cancer compounds using libraries of approved drugs and bioactive compounds (AID 1345084); conditions: Gynecologic cancer cell panel viability, ATPlite luminescence, 48 h; series mostly up to 57.5 µM; further: nearly all actives have a fitted effect of over 55% in size; further: potency means the concentration at half of the fitted maximal effect; on activity change, negative = cytotoxicity: on the % scale 0 is the no-effect control and ±100 the full control effect
Procedure, shortened: (§2)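 Five-point cytotoxicity, 48 h drug exposure at 37 C, 5% CO2, on cells seeded 16 h beforehand. ATP content read by ATPlite luminescence.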

CASKI = experiment: as above; conditions: Gynecologic cancer cell panel viability, ATPlite luminescence, 48 h; series mostly up to 57.5 µM
Procedure, shortened: as §2

OV90 = experiment: as above; conditions: Gynecologic cancer cell panel viability, ATPlite luminescence, 48 h; series mostly up to 57.5 µM
Procedure, shortened: as §2

HACAT [2] = experiment: qHTS assay to identify novel small-molecules to repurpose for Merkel cell carcinoma treatment (AID 1296009); conditions: MCC and control cell lines, CellTiter-Glo viability, 72 h; at 44.8 µM (top of the series) unless noted; further: nearly all actives have a fitted effect of over 60% in size
Procedure, shortened: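 72 hr, 37 degree celsius; NPC 8-pt / MIPE 11-pt dose response; compound pinned in DMSO; CellTiter-Glo, 10 min RT, luminescence; normalized to no-cell and DMSO controls.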

C33A = experiment: Primary qHTS to identify gynecologic anti-cancer compounds using libraries of approved drugs and bioactive compounds (AID 1345084); conditions: Gynecologic cancer cell panel viability, ATPlite luminescence, 48 h; series mostly up to 57.5 µM; further: nearly all actives have a fitted effect of over 55% in size; further: potency means the concentration at half of the fitted maximal effect; on activity change, negative = cytotoxicity: on the % scale 0 is the no-effect control and ±100 the full control effect
Procedure, shortened: as §2

Es-2 = experiment: as above; conditions: Gynecologic cancer cell panel viability, ATPlite luminescence, 48 h; series mostly up to 57.5 µM
Procedure, shortened: as §2

HeLa = experiment: as above; conditions: Gynecologic cancer cell panel viability, ATPlite luminescence, 48 h; series mostly up to 57.5 µM
Procedure, shortened: as §2

Hek293T = experiment: as above; conditions: Gynecologic cancer cell panel viability, ATPlite luminescence, 48 h, control line for the selectivity index; series mostly up to 57.5 µM
Procedure, shortened: as §2

JEG-3 = experiment: as above; conditions: Gynecologic cancer cell panel viability, ATPlite luminescence, 48 h; series mostly up to 57.5 µM
Procedure, shortened: as §2

CC1(C)CC[C@]2(C(=O)O)CC[C@]3(C)C(=CCC4[C@@]5(C)C[C@@H](O)[C@H](O)C(CO)(CO)C5CC[C@]43C)C2[C@@H]1O (stereo not given in full)
active: Potency (CRL-7250) 7.96 µM | Potency (KB-3-1) 10 µM
inactive: max response (HaCat [1]) -58.7% | max response (NIH3T3) -1.94% | Potency (CAOV3) | Potency (CASKI) | Potency (OV90)

C=C1C(=O)OC2/C=C(\CO)CC/C=C(\C=O)C(O)C(OC(=O)C(C)CC)C12 (stereo not given)
inactive: max response (CRL-7250) 0.0349% | outcome (HaCat [1]) | outcome (KB-3-1) | outcome (HACAT [2]) | Potency (C33A) | Potency (CAOV3) | Potency (CASKI) | Potency (Es-2) | Potency (HeLa) | Potency (Hek293T) | Potency (JEG-3) | Potency (OV90)

O=C(Nc1ccccc1Cl)c1cnc2ccc(C3CCNCC3)cn12
inactive: max response (KB-3-1) 2.96% | Potency (HeLa) | Potency (Hek293T)
active: Potency (CRL-7250) 1.03 µM | Potency (HaCat [1]) 1.64 µM | Potency (NIH3T3) 1.46 µM | Potency (OV90) 7.94 µM

C=C(C)C1=C[C@@]2(C)C(=CC1=O)CC[C@@H](O)[C@@H]2C
inactive: max response (CRL-7250) 3.24% | outcome (HaCat [1]) | outcome (KB-3-1) | outcome (HACAT [2]) | Potency (C33A) | Potency (CAOV3) | Potency (CASKI) | Potency (Es-2) | Potency (HeLa) | Potency (Hek293T) | Potency (JEG-3) | Potency (OV90)

CC1OC(OC2C(O)COC(O[C@@H]3[C@@H](O)[C@@H](O)[C@H](OC4C(OC(=O)[C@]56CCC(C)(C)CC5C5=CCC7[C@@]8(C)C[C@H](O)[C@H](OC9OC(CO)C(O)C(O)C9O)[C@@](C)(CO)C8[C@H](O)C[C@@]7(C)[C@]5(C)CC6)OCC(O)C4O)O[C@H]3C)C2O)C(O)C(O)C1O (stereo not given in full)
inactive: max response (CRL-7250) -12.5% | max response (HaCat [1]) 0.653% | max response (KB-3-1) 8.32% | max response (NIH3T3) 2.11% | activity change, negative = cytotoxicity (C33A) -9.28% [at 6.55 µM] | activity change, negative = cytotoxicity (CASKI) 20% [at 6.55 µM] | activity change, negative = cytotoxicity (Es-2) -27.5% [at 6.55 µM] | activity change, negative = cytotoxicity (HeLa) -4.81% [at 6.55 µM] | activity change, negative = cytotoxicity (Hek293T) -17.3% [at 6.55 µM] | activity change, negative = cytotoxicity (JEG-3) -13.2% [at 6.55 µM] | activity change, negative = cytotoxicity (OV90) 13.1% [at 6.55 µM]

CCCc1cc(C)n(C)c(=O)c1CN(C)C(=O)c1cc(-c2ccc(N3CCN(C(C)C)CC3)nc2)cc2c1cnn2C(C)C
inactive: max response (CRL-7250) -1.11% | max response (HaCat [1]) 1.32% | max response (KB-3-1) 4.77% | outcome (NIH3T3) | Potency (CASKI) | Potency (Es-2) | Potency (Hek293T) | Potency (JEG-3) | Potency (OV90)

Cc1ccccc1CN1CCn2c1nc1c(c2=O)CN(Cc2ccccc2)CC1
inactive: max response (CRL-7250) 1.02% | outcome (HaCat [1]) | max response (KB-3-1) -11.6% | outcome (HACAT [2]) | Potency (C33A) | Potency (CAOV3) | Potency (CASKI) | Potency (Es-2) | Potency (HeLa) | Potency (Hek293T) | Potency (JEG-3) | Potency (OV90)

Cc1ccc(S(=O)(=O)NCc2ccc(C(=O)NCCN(Cc3ccccc3)C(C)C)cc2)cc1
inactive: max response (CRL-7250) -10.1% | max response (HaCat [1]) -19.3% | max response (KB-3-1) -24.2% | max response (NIH3T3) -5.87% | Potency (CAOV3) | Potency (CASKI) | Potency (HeLa) | Potency (Hek293T) | Potency (JEG-3)

C/C=C(\C)C(=O)OC1C(C)C2(O)C(C=C(CO)CC3(O)C(=O)C(C)=CC32)C2C(C)(C)C12OC(=O)C(C)C (stereo not given)
inactive: max response (CRL-7250) -36% | max response (HaCat [1]) -1.92% | max response (KB-3-1) -0.0958% | max response (NIH3T3) 1.03% | Potency (CAOV3) | Potency (CASKI) | Potency (Es-2) | Potency (HeLa) | Potency (Hek293T) | Potency (OV90)

CNS(=O)(=O)c1ccccc1Nc1nc(Nc2ccc(N3CCN(C)CC3)cc2OC)ncc1Br
active: Potency (CRL-7250) 1.64 µM | Potency (HaCat [1]) 3.26 µM | Potency (KB-3-1) 4.61 µM | Potency (NIH3T3) 1.46 µM | Potency (CAOV3) 2.24 µM | Potency (CASKI) 7.94 µM | Potency (Hek293T) 14.1 µM

COc1cc(CCc2cc(NC(=O)c3ccc(N4CC(C)NC(C)C4)cc3)n[nH]2)cc(OC)c1 (stereo not given)
inactive: max response (HaCat [1]) 4.79% | Potency (CASKI) | Potency (JEG-3)
active: Potency (CRL-7250) 9.2 µM | Potency (KB-3-1) 11.6 µM | Potency (NIH3T3) 14.6 µM

CC(C)S(=O)(=O)c1ccc2nccc(Nc3ccc4scnc4c3)c2c1
inactive: max response (CRL-7250) -19% | outcome (HaCat [1]) | outcome (KB-3-1) | outcome (HACAT [2]) | Potency (C33A) | Potency (CAOV3) | Potency (CASKI) | Potency (Es-2) | Potency (HeLa) | Potency (Hek293T) | Potency (JEG-3) | Potency (OV90)

CCOc1cccc(NC(=O)c2ccc(N3CCCC3)c(C(F)(F)F)c2)c1
inactive: max response (CRL-7250) -10.4% | outcome (HaCat [1]) | max response (KB-3-1) -0.259% | outcome (HACAT [2]) | Potency (C33A) | Potency (CAOV3) | Potency (CASKI) | Potency (Es-2) | Potency (HeLa) | Potency (Hek293T) | Potency (JEG-3) | Potency (OV90)

COCCNCc1ccc(-c2cc3nccc(Oc4ccc(NC(=O)C5(C(=O)Nc6ccc(F)cc6)CC5)cc4F)c3s2)nc1
active: Potency (CRL-7250) 18.4 µM | Potency (HaCat [1]) 23.1 µM | Potency (KB-3-1) 6.51 µM | Potency (NIH3T3) 0.731 µM
inactive: Potency (Es-2)

C=C1C(=O)O[C@@H]2/C=C(\C)CC/C=C(/C=O)[C@H](OC)[C@@H](OC(=O)C(C)C)[C@@H]12
inactive: max response (CRL-7250) 2.09% | outcome (HaCat [1]) | outcome (KB-3-1) | outcome (HACAT [2]) | Potency (C33A) | Potency (CAOV3) | Potency (CASKI) | Potency (HeLa) | Potency (JEG-3)

CCn1nc(C2CCN(C(=O)CCO)CC2)nc1-c1cnc(N)c(-c2nnc(C(C)(C)C)o2)n1
inactive: max response (CRL-7250) -9.09% | max response (KB-3-1) 9.1% | Potency (C33A) | Potency (Es-2) | Potency (HeLa) | Potency (Hek293T) | Potency (JEG-3) | Potency (OV90)
active: Potency (HaCat [1]) 3.66 µM | Potency (NIH3T3) 8.2 µM
